Epigenetic mod – qHTS Assay for Epigenetic Modulators | mouse C127i GFP locus derepression, cytometry, 30 h | Potency, µM (titrated, usually from 46.1 µM), for the others: at the highest dose GFP derepression (activation) | hit rate 0.09% among 68,000; note: % of control where 0% means no effect
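Derepression screen: silenced CMV-GFP reporter in murine C127i cells, 30 h compound incubation at 37 C, washed cells imaged by laser-scanning cytometer to enumerate GFP-expressing objects of 20 to 120 um.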
HEK293 cAMP ctrl – qHTS Assay for Agonists of the Thyroid Stimulating Hormone Receptor: Activators of Intracellular cAMP Concentrations in Parental HEK 293; parental HEK293 CNG cAMP sensor, membrane potential fluorescence; Potency, µM (top dose mostly 57.1 µM), inactives show top-dose activation, most hits filed as activators; hit rate 2.5% among 73,000; AID 938, 2007; note: potency is the fitted concentration of half-maximal effect; % of control where 0% means no effect; nearly all actives have a fitted effect of over 55% in size
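Parental HEK 293 cells stably expressing a cAMP-gated CNG channel were loaded with membrane potential dye containing 100 uM RO 20-1724 for 60 min. Compound added for 30 min; depolarization read as fluorescence intensity at 590 nm.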
TSHR agonist – qHTS Assay for Agonists of the Thyroid Stimulating Hormone Receptor | HEK293-CNG-TSHR cells (CNG channel as cAMP sensor), membrane potential dye, cAMP | Thyrotropin receptor (Homo sapiens), P16473 | hit rate 0.48% among 73,000 | Potency, µM (series often up to 57.1 µM), inactives show top-dose activation, hits mostly activators; active = well fitted activation curve with a large enough effect in the main read-out, with a control signal flat, not every such curve was filed as active; inconclusive = small, poorly fitted or top-dose-only effect, or a change in a side signal; inactive = no such curve, though single readings can be large or run the other way; % of control where 0% means no effect;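 note: the control signal comes from parental cells without the receptor; potency is the fitted concentration of half-maximal effect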
Target sequence (P16473 whole entry, looked up): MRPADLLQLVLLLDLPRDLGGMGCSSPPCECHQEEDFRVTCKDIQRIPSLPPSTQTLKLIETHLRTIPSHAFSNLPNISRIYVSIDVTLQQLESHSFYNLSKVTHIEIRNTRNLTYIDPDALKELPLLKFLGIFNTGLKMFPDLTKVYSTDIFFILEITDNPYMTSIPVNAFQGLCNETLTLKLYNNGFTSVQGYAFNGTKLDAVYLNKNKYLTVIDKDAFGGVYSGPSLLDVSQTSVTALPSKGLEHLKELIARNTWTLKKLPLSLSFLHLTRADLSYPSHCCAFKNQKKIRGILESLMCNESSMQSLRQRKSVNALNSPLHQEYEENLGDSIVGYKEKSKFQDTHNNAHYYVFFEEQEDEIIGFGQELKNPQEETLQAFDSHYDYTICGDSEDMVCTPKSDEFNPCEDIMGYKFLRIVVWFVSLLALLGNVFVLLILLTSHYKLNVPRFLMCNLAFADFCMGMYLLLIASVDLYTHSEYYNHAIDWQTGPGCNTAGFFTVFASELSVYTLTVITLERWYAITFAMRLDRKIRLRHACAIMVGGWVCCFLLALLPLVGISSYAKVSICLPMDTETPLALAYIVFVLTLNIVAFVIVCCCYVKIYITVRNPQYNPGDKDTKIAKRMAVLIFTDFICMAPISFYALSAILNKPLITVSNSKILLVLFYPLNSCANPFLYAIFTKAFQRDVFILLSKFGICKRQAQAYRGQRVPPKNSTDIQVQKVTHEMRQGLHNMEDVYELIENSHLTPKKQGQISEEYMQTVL
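cAMP rise detected as CNG-channel membrane depolarization by fluorescent dye (emission 590 nm), 30 min after compound, following 60 min dye loading containing 100 uM RO 20-1724 at room temperature. Cells: TSHR/CNG HEK 293, with parental CNG HEK 293 as control.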
HBB splice mod – qHTS Assay for Modulators of Hemoglobin Beta Chain Splicing. hit rate 0.06% among 65,000. HBB splicing reporter cell assay, activation; EGFP reporter with mutant IVS2-654 intron; response scale: normalised to 500 nM splice-correcting PNA. Potency, µM (series often up to 46.1 µM), for the others: at the top dose activation, hits mostly activators; note: potency is the fitted concentration of half-maximal effect; 0% is about no effect
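HeLa cells stably expressing EGFP interrupted by mutant beta-globin intron 2 (IVS2-654), 500/well in 2% FCS. Treated with compound for 2 days at 37C. Splicing correction scored as total well GFP intensity (488 nm excitation, 500-520 nm emission); 500 nM antisense PNA served as control.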
UbGFP stabilizer – Ubiquitin-GFP Assay | 67,000 tested, under 10 active | Potency, µM (doses to about 45.9 µM), for the others: at the highest dose activation (GFP accumulation), hits mostly activators | Ubiquitin-GFP reporter cells, proteasome inhibition, GFP fluorescence; response scale: untreated = 0%, 10 µM MG-132 = 100%; active = well fitted activation curve with a large enough effect, not every such curve was filed as active; inconclusive = small, poorly fitted or top-dose-only effect, or another doubt; inactive = no such curve, though single readings can be large or run the other way; note: potency is the fitted concentration of half-maximal effect
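U2OS cells stably expressing ubiquitin(G76V)-GFP, seeded overnight in 0.5% FBS medium, were exposed to compounds (qHTS, 46 uM to 2.9 nM) for 4 hr at 37 °C. GFP-positive cells were counted by laser cytometry (488 ex/515 em), normalized between basal and 10 uM MG-132.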
An asterisk follows results filed as active; [ ] = another dose, or the depositor's remark. Sampled rows, rich in hits. Any-hit rate of the full collection: about 3%. Unless noted, calls come from the whole dose curve; as a rule, active = well fitted curve in the direction sought with a large enough effect; inconclusive = small, poorly fitted or top-dose-only effect, or another doubt; inactive = no such curve, though single readings can be large; an effect the other way counts as inactive or inconclusive.

How did CC(C)C(OC(=O)c1cc2sccc2n1C)C(=O)NCC1CCCO1 (stereo not given) do in these assays?
Epigenetic mod: -2%; HEK293 cAMP ctrl: 2µM*; TSHR agonist: inconclusive; UbGFP stabilizer: 1%

What do the screens show for `CO[C@@H]1/C=C\O[C@]2(C)Oc3c(C)c(O)c4c(O)c(c(/C=N\N5CCN(C)CC5)c(O)c4c3C2=O)NC(=O)/C(C)=C\C=C/[C@H](C)[C@H](O)[C@H](C)[C@H](O)[C@H](C)[C@H](OC(C)=O)[C@@H]1C`?
Epigenetic mod: -2%[9.22 µM]; HEK293 cAMP ctrl: -8%; TSHR agonist: -10%; UbGFP stabilizer: -4%

Results for Cn1c(O)c(N=N/C(=N/c2ccccn2)c2ccccn2)c2cc(Br)ccc21 ?
HEK293 cAMP ctrl: -46%; TSHR agonist: inconclusive

What do the screens show for `Cc1ccccc1OCc1nnc(SCC(=O)NCc2ccccc2)n1C`?
Epigenetic mod: 0%; HEK293 cAMP ctrl: 18%; TSHR agonist: 5%; HBB splice mod: -3%; UbGFP stabilizer: 0%

How did Cc1cc(C)n(-c2ccn(Cc3ccc(Cl)cc3Cl)c(=O)n2)n1 do in these assays?
Epigenetic mod: -3%; HEK293 cAMP ctrl: 16µM*; TSHR agonist: inconclusive; HBB splice mod: 3%; UbGFP stabilizer: 0%

What do the screens show for `O=C1C=C[C@@H](O)[C@H]2[C@@H]3C(=O)N(c4cccc(Oc5ccccc5)c4)C(=O)[C@@H]3CC[C@H]12`?
HEK293 cAMP ctrl: -2%[11.4 µM]; TSHR agonist: -3%[11.4 µM]; HBB splice mod: -1%[9.22 µM]

Results for O=C(NC1CCCCCC1)c1cc(S(=O)(=O)N2CCOCC2)ccc1N1CCCCC1 ?
Epigenetic mod: -1%; HEK293 cAMP ctrl: 25µM*; TSHR agonist: inconclusive; HBB splice mod: 0%[57.5 µM]; UbGFP stabilizer: -4%

Results for COc1cccc([C@@H]2Oc3ccc(OC)cc3/C(=N/O[C@@H](C)CN3CCCc4nc(C)c(C)cc43)[C@@H]2O)c1 ?
HEK293 cAMP ctrl: 4µM*; TSHR agonist: inconclusive; HBB splice mod: 0%[9.22 µM]

Results for COc1cccc(-c2cc(C(F)(F)F)n3ncc(C(=O)NCC4CCCO4)c3n2)c1 (stereo not given) ?
Epigenetic mod: 2%; HEK293 cAMP ctrl: inconclusive; TSHR agonist: inconclusive; HBB splice mod: -1%; UbGFP stabilizer: -6%

How did CN(C)c1ncc2nc(-c3ccccc3)c(=O)n(CCc3ccccc3)c2n1 do in these assays?
Epigenetic mod: 3%[9.22 µM]; HEK293 cAMP ctrl: 15%[2.29 µM]; TSHR agonist: 4%; HBB splice mod: 0%; UbGFP stabilizer: 0%

How did O=C(Nc1ccc(N2CCOCC2)cc1)NC1CCCCC1 do in these assays?
HEK293 cAMP ctrl: -11%; TSHR agonist: 17%

What do the screens show for `C(=N\n1cnnc1)/c1cccc(Oc2ccccc2)c1`?
Epigenetic mod: 0%[20.6 µM]

How did Cc1ccc(Cn2c(-c3nonc3N)nc3ccccc32)cc1 do in these assays?
Epigenetic mod: -1%; HEK293 cAMP ctrl: 32µM*; TSHR agonist: inconclusive; UbGFP stabilizer: -2%

How did Cc1sc2ncnc(N3CCCCC3C)c2c1C (stereo not given) do in these assays?
Epigenetic mod: -3%; HEK293 cAMP ctrl: 25µM*; TSHR agonist: inconclusive; HBB splice mod: 1%; UbGFP stabilizer: -3%

How did c1coc(Cn2c(-c3ccco3)nc3ccccc32)c1 do in these assays?
Epigenetic mod: 2%; HEK293 cAMP ctrl: inconclusive; TSHR agonist: inconclusive; UbGFP stabilizer: 0%

How did CCOC(=O)c1nnn(-c2nonc2N)c1COc1ccccc1 do in these assays?
Epigenetic mod: 0%; HEK293 cAMP ctrl: 13µM*; TSHR agonist: inconclusive; HBB splice mod: 1%; UbGFP stabilizer: -9%

Results for CN(C)c1ncnc2ccc(-c3ccc4c(c3)OCO4)cc12 ?
Epigenetic mod: 0%[9.22 µM]; HEK293 cAMP ctrl: 25µM*; TSHR agonist: inconclusive; HBB splice mod: -1%; UbGFP stabilizer: 2%

What do the screens show for `CC1=C(CC[C@H](C)CO)O[C@@H]2C[C@@H]3[C@H]4CC[C@H]5C[C@@H](O)CC[C@]5(C)[C@@H]4CC(=O)[C@@]3(C)[C@@H]12`?
Epigenetic mod: 7%[9.22 µM]; HEK293 cAMP ctrl: -13%[11.4 µM]; TSHR agonist: -5%[11.4 µM]; HBB splice mod: -3%[9.22 µM]; UbGFP stabilizer: -1%[9.17 µM]

How did CC(C)CSc1nc2c(c(=O)[nH]c(=O)n2C)n1CCc1ccccc1 do in these assays?
Epigenetic mod: -2%; HEK293 cAMP ctrl: inconclusive; TSHR agonist: inconclusive; UbGFP stabilizer: -1%

How did C[C@@H]1C[C@@]2(C)Oc3ccccc3[C@H]3OC[C@]1(COC(=O)Nc1ccccc1)[C@@H](C)[C@@H]32 do in these assays?
Epigenetic mod: -2%[9.22 µM]; HEK293 cAMP ctrl: 12%; TSHR agonist: 11%; UbGFP stabilizer: -4%

How did CC(=O)c1sc(NC(=O)C=C(C)C)nc1C do in these assays?
Epigenetic mod: -2%; HEK293 cAMP ctrl: 2%; TSHR agonist: -5%; HBB splice mod: -2%; UbGFP stabilizer: 6%

Results for Cc1ccc(-c2nnn(CC(=O)N(CC(=O)NC(C)C)c3cnc4ccccc4c3)n2)o1 ?
Epigenetic mod: 0%; HEK293 cAMP ctrl: 4%; TSHR agonist: 8%; UbGFP stabilizer: -3%

Results for CC(=O)C1(O)C(C)CC2C3CCC4CC(O)CCC4(C)C3=CCC21C (stereo not given) ?
Epigenetic mod: 0%; HEK293 cAMP ctrl: 13µM*; TSHR agonist: inconclusive; HBB splice mod: 0%; UbGFP stabilizer: 12%

What do the screens show for `COc1ccccc1NS(=O)(=O)c1cc(C(=O)O)ccc1F`?
HEK293 cAMP ctrl: 2%; TSHR agonist: 1%

What do the screens show for `CCCOc1nc2c(c(=O)n(C)c(=O)n2C)n1Cc1cccc2ccccc12`?
Epigenetic mod: 4%; HEK293 cAMP ctrl: 32µM*; TSHR agonist: inconclusive; HBB splice mod: 3%[57.5 µM]; UbGFP stabilizer: 4%

Results for C=CC(=O)OCCCCCCOC(=O)C=C ?
HEK293 cAMP ctrl: 18%; TSHR agonist: inconclusive; HBB splice mod: 6%

Results for CCCOCC(C)OCC(C)O (stereo not given) ?
HEK293 cAMP ctrl: 17%; TSHR agonist: 1%; HBB splice mod: 0%

What do the screens show for `O=C1OC2(c3cc(Br)c(O)c(Br)c3Oc3c2cc(Br)c(O)c3Br)c2c(Cl)c(Cl)c(Cl)c(Cl)c21`?
HEK293 cAMP ctrl: 16µM*; TSHR agonist: inconclusive; HBB splice mod: 2%

Compound activity as filed in PubChem BioAssay.
